Rows were chosen to be rich in hits. Some 3.5% of all compounds tested hit in one or more screens of this group.
mHTT-CaM PPI inh – disrupts binding of mutant huntingtin to calmodulin. P42858. AlphaScreen His-mHTT/GST-CaM binding, luminescence. inhibition, % at 15 µM. 190,000 tested, 3.6% active;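 further: 0% = both proteins with DMSO and 100% = one protein alone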
Pf apPOL block – Pf-apPOL DNA polymerase inhibition; Recombinant Pf-apPOL, molecular beacon fluorescence, 1.5 h; inhibition, % at 10 µM; 210,000 tested, 0.25% active; AID 1794808
Numbers without * were called inactive; i = inactive; / = no result given. No stated cut-off is given here; in the data, active means inhibition above about 50%; inactive means the rest.

SMILES	mHTT-CaM PPI inh	Pf apPOL block
Cc1nnc(N2C(=O)C(O)=C(C(=O)c3cccs3)C2c2ccccc2F)s1 (stereo not drawn)	31	-8
CCN(CC)CCS(=O)c1ccccc1 (stereo not drawn)	-3	-16
Clc1ccc(OCCSc2ncnc3nc[nH]c23)cc1	18	2
CC(C)COc1ccc2c(c1)Sc1ccccc1N2CCN(C)C	93*	-20
CC(C)(C)C1CCc2c(sc3c2C(=O)NC(c2ccncc2)N3)C1 (stereo not drawn)	28	-2
CN(C)C(C)(C)C#CC(O)(c1ccccc1)c1ccccc1	-5	-3
CC(/C=C1\SC(=O)N(c2ccc(O)cc2)C1=O)=C\c1ccccc1	60*	-4
N#Cc1cc2c(nc1SCC(=O)Nc1cccc(C(F)(F)F)c1)CCC2	-4	2
Cc1ccc(C2CCCN2C(=O)c2cc(-c3ccc4c(c3)OCO4)on2)cc1 (stereo not drawn)	0	-3
COc1ccc(-c2nnc(Nc3ccc(OC)c(C(N)=O)c3)c3ccccc23)cc1	60*	-5
CS(=O)(=NC(=O)Nc1ccccc1)c1cccs1 (stereo not drawn)	/	-3
Cc1ccc(CN2CCC(C(=O)NCc3ccccc3Cl)CC2)cc1	2	0
Cc1ccc(N=Cc2cc(Cl)cc([N+](=O)[O-])c2O)c(O)c1	56*	-4
CC(=O)Nc1ccc(C(C)(c2ccccc2)c2ccc(NC(C)=O)cc2)cc1	32	-4
CNC(=O)C1CN(C(=O)NCc2cccc(F)c2)CC12CCCC2 (stereo not drawn)	-4	0
CC(C)CCNC(=O)c1cnn2c(-c3ccc(C(C)C)cc3)ccnc12	-45	-3
CN(Cc1ccccc1)C(=O)c1cc2n(n1)C(C(F)(F)F)CC(c1ccccc1)N2 (stereo not drawn)	53*	23
CC(C)c1cc(C(=O)NC2CC2)nc2cc(-c3cccs3)nn12	-88	1
COC(=O)CNC(=O)C1COc2ccc(NC(=O)C(C)C)cc2C1 (stereo not drawn)	4	-5
CCCCCCC(=O)N1C/C=C\C(c2ccc(OC)cc2)N(Cc2ccc(F)cc2)C(=O)C1 (stereo not drawn)	62*	-4
COc1nc(N)c(C#N)c(-c2ccc3c(c2)OCO3)c1C#N	40	-19
CSc1nc2c(c(Nc3ccc(C)cc3)n1)CCC2	11	-11
Oc1c(C(Nc2ccccn2)c2ccccc2Br)ccc2cccnc12 (stereo not drawn)	99*	-1
Cc1ccc(S(=O)(=O)CC(SC#N)c2ccccc2)cc1 (stereo not drawn)	-12	-5
CCOC(=O)C=Cc1ccc(OC)cc1	/	-18
SMILES	mHTT-CaM PPI inh	Pf apPOL block
Cc1ccc(-c2cc(COC(=O)Cc3ccccc3)no2)cc1	-152	-6
Cc1ccccc1NC(=O)C1CC(=O)N(CCc2c[nH]c3ccc(Cl)cc23)C1 (stereo not drawn)	56*	-2
CC1CCC(C)N(C(=O)c2cc3n(n2)C(C(F)(F)F)CC(c2ccccc2)N3)C1 (stereo not drawn)	30	-1
NC(N)=Nc1nc(-c2ccc(O)c(O)c2)cs1	61*	-6
COc1ccc(/C=C2/N=C(c3cncc(Br)c3)OC2=O)cc1OC	8	-5
CCCCCCCCC1CC1C(=O)O (stereo not drawn)	2	/
Cc1ccc(C=Nc2sc3c(c2C#N)CCCC3)o1	18	/
Nc1ccc2[nH]c3ccccc3c2c1	99*	6
O=C(c1ccccc1)N1CCc2nc3cc(-c4ccccc4Cl)[nH]n3c(=O)c2C1	13	6
O=C(c1ccccc1)N1CCC(CCNS(=O)(=O)c2ccc(Cl)cc2)CC1	55*	5
CC(C)N1C(=O)C(C)(C(=O)NCc2ccc(Br)cc2)Oc2cccnc21 (stereo not drawn)	95*	-7
COc1ccc(C2/C=C\CN(C(=O)Nc3ccc(C(F)(F)F)cc3)CC(=O)N2Cc2ccc(F)cc2)cc1 (stereo not drawn)	59*	-5
CSc1ccccc1C(=O)NCc1cc(-c2ccc3c(c2)OCO3)on1	1	-7
COCCN1CCC(N2CCCN(C(=O)c3ccc4ncccc4c3)CC2)C1=O (stereo not drawn)	11	-23
CCOc1cc(C(=O)O/N=C(\N)c2cccnc2)cc(OCC)c1OCC	i	-13
COc1ccc(C(C)NC(=O)c2cc(NC(C)=O)cc3nc(C)ccc23)cc1 (stereo not drawn)	54*	42
O=C(CN1C(=O)C(c2ccc(F)cc2)=NC12CCCC2)Nc1ccc(Cl)cc1	11	-7
Cc1nc(C(=O)Nc2cc(F)ccc2F)c(C)o1	-14	0
Nc1ccc2nc(-c3ccc(N)c(Cl)c3)[nH]c2c1	66*	14
Oc1cccc(C=Nc2c(-c3ccco3)nc3ccccn23)c1	49	8
COCCn1c(CC2CCN(S(=O)(=O)c3ccc(OC)cc3)C2)nc2cccnc21 (stereo not drawn)	8	-1
Cc1ccc(C)c(S(=O)(=O)N2CCC(c3noc(-c4ccccc4)n3)CC2)c1	-3	-3
O=C(Nc1cccc(F)c1)C1CC(=O)N(CCc2c[nH]c3ccc(Cl)cc23)C1 (stereo not drawn)	66*	2
O=C(CSc1cn(Cc2ccc(Cl)cc2)c2ccccc12)N1CCCCC1	31	-3
O=C(c1cc(-c2cccs2)[nH]n1)N1CCC(Cn2cnc3ccccc32)CC1	4	-5
SMILES	mHTT-CaM PPI inh	Pf apPOL block
Cn1cc(-c2noc(-c3cccnc3)n2)ccc1=O	-2	-3
CN(C)CCNC(=O)c1cn2cc(-c3ccccc3)ccc2n1	10	-2
O=C(CC1CCCCC1)N1CCCN(c2cc(-c3ccc4c(c3)OCO4)[nH]n2)CC1	25	-4
CCOc1ccc(CNS(=O)(=O)c2ccc3[nH]c(=O)sc3c2)cc1OC	0	0
Cc1ccc(C(=O)N2CCC(CCNS(=O)(=O)c3ccccc3Cl)CC2)cc1	43	-6
CCCCC[C@H](C)N1C[C@H](COCc2ccccc2)Oc2cc(N3CC[C@@H](N(C)C)C3)ccc2S1(=O)=O	100*	-33
Cc1ccc(N2NC(=O)/C(=C\c3cccs3)C2=O)cc1Cl	2	0
O=C(NCc1ccc(N2CCOCC2)cc1)c1cc2cn(C3CC3)cc2s1	21	8
Brc1ccc2c(c1)C1CC(c3cccs3)=NN1C1(CCCC1)O2 (stereo not drawn)	72*	-3
CC(=O)Nc1cc(C(=O)N2CCN(c3cccc(C)c3C)CC2)c2ccc(C)nc2c1	95*	-34
O=C(CN1CCCCC1)N1N=C(c2ccccc2)CC1c1ccc2c(c1)OCO2 (stereo not drawn)	29	-3
N#CSC(C#N)Cc1ccc([N+](=O)[O-])cc1 (stereo not drawn)	60*	-1
CN(C)CCNC(=O)c1ccc(S(=O)(=O)N2CCCC2)cc1	-5	55*

Screening results: PubChem, University of Kansas High Throughput Screening Laboratory
